Compound activity deposited in PubChem by National Center for Advancing Translational Sciences (NCATS).
Compounds with a hit are over-represented: about 2.4% of the library has one in this group of screens.
Pol kappa inh – blocks human DNA polymerase kappa activity | Q9UBT6 | purified Pol kappa, fluorescent DNA synthesis assay, 10 min | Potency, µM (doses to about 107 µM), for the others: top-dose activity, negative = inhibition, most hits filed as inhibitors | 400,000 compounds, 0.53% hits | AID 588579; also: % is scaled to controls: 0 for no effect and ±100 for the full control effect
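Readout: fluorescence, taken kinetically at 0 and 10 min. Conditions: 10 nM Pol kappa, 15 min RT compound preincubation, 50 nM substrate final. Controls: enzyme-free buffer wells.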
POLI inh – DNA polymerase iota (human) inhibition; Q9UNA4; Pol iota fluorescent replication assay, 10 min; Potency, µM (titrated, usually from 115 µM), for inactives: top-dose activity, negative = inhibition, usual class: inhibitors; 390,000 compounds, 1% hits; AID 588590
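Fluorescent replication assay read twice, at 0 min and 10 min after adding 50 nM (final) substrate. Enzyme (10 nM) and compounds were first incubated 15 min at room temperature; enzyme-free buffer wells were negative controls.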
FEN1 inhibitor – blocks human flap endonuclease 1; P39748; Recombinant FEN1 flap cleavage, fluorescence, 15 min; Potency, µM (doses to about 114 µM), without a hit: at the highest dose activity change, negative = inhibition, usual class: inhibitors; 390,000 compounds, 0.35% hits; AID 588795; also: % is scaled to controls: 0 for no effect and ±100 for the full control effect; nearly all actives have a fitted effect of over 65% in size
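FEN1 at 10 nM preincubated with compounds 15 min at room temperature, then flap DNA substrate added at 50 nM final. Signal read at 0 and 15 min; concentration-response fitted with four-parameter Hill equation.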
POLH inh – DNA polymerase eta (human) inhibition; recombinant Pol eta, fluorescent DNA replication assay; Potency, µM (highest dose often 114 µM), for inactives: top-dose activity change, negative = inhibition, hits mostly inhibitors; 390,000 compounds, 1.2% hits; also: % is scaled to controls: 0 for no effect and ±100 for the full control effect
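Pol eta (10 nM) was preincubated with compounds for 15 min at room temperature, after which fluorescent replication substrate (50 nM final) was added to start the reaction. Fluorescence was read kinetically at 0 and 10 min.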
Pol beta inh – DNA polymerase beta (human) inhibition; P06746; Pol beta primer extension/strand displacement, fluorescence kinetic; Potency, µM (highest dose often 114 µM), without a hit: at the top dose activity change, negative = inhibition, usual class: inhibitors; 340,000 compounds, 1.3% hits; AID 485314; also: % is scaled to controls: 0 for no effect and ±100 for the full control effect
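Reaction started by 50 nM substrate onto compound-treated Pol beta (10 nM, 15 min preincubation, room temperature); plates read at 0 min and 10 min. Normalized concentration-effect data fitted by four-parameter Hill equation.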
WRN helicase inh – WRN helicase (human) inhibition; Potency, µM (doses to about 114 µM), without a hit: at the top dose activity change, negative = inhibition, hits mostly inhibitors; 360,000 compounds, 0.46% hits; WRN helicase unwinding, fluorescent forked duplex, kinetic; Q14191; also: % is scaled to controls: 0 for no effect and ±100 for the full control effect; nearly all actives have a fitted effect of over 55% in size
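Fluorescence dequenching readout, ex 525 nm/em 598 nm, kinetic mode: forked duplex DNA (100 nM final) with adjacent fluorophore and quencher unwound by WRN (20 nM final) with 2 mM ATP. Compound preincubation 15 min, room temperature.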
* = called active by the depositor; ? = inconclusive; nt = no result shown; [ ] = another dose, or the depositor's remark. Calls follow the shape of the dose curve; as a rule, active = well fitted curve in the direction sought with a large enough effect; inconclusive = small, poorly fitted or top-dose-only effect, or another doubt; inactive = no such curve, though single readings can be large; an effect the other way counts as inactive or inconclusive. Potency is read from the fitted curve at half-maximal effect.

SMILES	Pol kappa inh	POLI inh	FEN1 inhibitor	POLH inh	Pol beta inh	WRN helicase inh
COc1cccc(CNC(=O)COC(=O)c2c(C)nn(-c3ccccc3)c2Cl)c1	-31.8%	?	-19.9%	12.6µM*	nt	-27.3%
C[C@H]1CN([C@@H](C)CO)C(=O)CCCn2nncc2CO[C@H]1CN(C)C(=O)c1cc(-c2ccccc2)on1	nt	nt	nt	-13.1%	nt	4.1%
NC(=O)C1CN(S(=O)(=O)c2ccc(Cl)cc2F)c2ccccc2O1 (configuration not stated)	1.8%	10.4%	-15.5%	-19.6%	63.1µM*	7.1%
O=C(Nc1cccc(C(F)(F)F)c1)C1Cc2c(-c3ccccc3)ccnc2O1 (configuration not stated)	nt	nt	nt	nt	nt	2.3%
CCCCN1C(=O)c2[nH]nc(-c3ccccc3O)c2C1c1cc(Br)c(O)c(OC)c1 (configuration not stated)	-2.9%	6.6%	-21.9%	-5.7%	2.9%	nt
CC(=O)Nc1ccc(Sc2ccc([N+](=O)[O-])o2)cc1	-23.1%	?	3.1%	31.6µM*	nt	-11.0%
Cc1c(Cl)cccc1NC(=O)Cn1cc(C(=O)C2CCCCC2)c2ccccc21	-2.0%	34.9%	16.7%	-12.3%	0.1%	nt
O=C(c1cc(-c2ccco2)nn1-c1cccc(Cl)c1)N1CCCCC1	?	?	11.9%	17.8µM*	?	56.2µM*
COc1ccc(CNC(=O)Cn2c(=O)oc3cc(S(=O)(=O)NCc4ccccc4)ccc32)cc1	-6.8%[60.1 µM]	14.7%	-20.4%	4.6%	?	nt
O=C(Nc1ccc(Br)cc1F)c1cnn2c1NC(=C1CC1)C=C2C(F)F	31.6µM*	?	9.5%	nt	nt	nt
CCOc1cc(C#N)c(NC(=O)c2ccc(OC)c(S(=O)(=O)N3CCCCC3)c2)cc1OCC	-9.8%	-14.4%	-13.9%	nt	28.8%	nt
Cc1sc2nc(CN3CCCCC3)nc(Nc3ccc4c(c3)OCCO4)c2c1C	-8.1%	54.0%	-1.7%	-10.1%	79.4µM*	1.8%
O=C1/C(=C\c2ccc(-c3ccccc3[N+](=O)[O-])o2)C(c2ccccc2)=NN1c1ccccc1	-10.9%	10µM*	-5.0%	50.1µM*	-8.9%	2.6%
Cc1c(Cl)c(=O)oc2cc(OCC(=O)N3CCCC(C)C3)ccc12 (configuration not stated)	3.9%	8.5%	10.1%	-9.9%	nt	-29.5%
COC(=O)c1nc(NC(=O)C(C)(C)C)n[nH]1	-8.2%	79.4µM*	-16.4%	1.8%	0.8%	10.3%
CC(=O)N=c1sc2nc3ccccc3nc2n1N(C(C)=O)C(C)=O	-19.5%	?	79.4µM*	-9.8%	4.1%	7.5%[11.6 µM]
O=C(O)CSc1nnc(SCc2cccc3ccccc23)s1	-5.3%	6.3%	-0.8%	-16.1%	89.1µM*	2.5%
COc1ccccc1N(CC(=O)Nc1ccccc1C(F)(F)F)S(=O)(=O)c1ccc(C)cc1	-8.7%	19.0%	0.8%	?	3.1%	nt
CCC1=NN2C(=N)/C(=C/c3ccc(OS(=O)(=O)c4ccccc4)cc3)C(=O)N=C2S1	-10.9%	1.2%	-13.3%	44.7µM*	?	-28.2%[57.1 µM]
CN(C)c1ccc(/C=C2\C(=N)N3N=C(CC(=O)N4CCCCC4)SC3=NC2=O)cc1	?	50.1µM*	-1.1%	?	?	?
COc1ccc2[nH]c(C)c(CCNS(=O)(=O)c3cc(F)ccc3OC)c2c1	-6.7%	12.7%	14.4%	-8.2%	?	nt
Cc1cccn2c(=O)c3cc(S(=O)(=O)c4ccccc4)c(=N)n(Cc4ccc(F)cc4)c3nc12	2.7%	15.1%	-17.4%	-18.1%	11.2%	1.2%
CCC(=O)N1CCc2cc(Br)cc(S(=O)(=O)CCC(=O)NCCc3ccc(C)cc3)c21	-4.9%[60.1 µM]	15.8%	-6.3%	-17.5%	0.7%	nt
COc1cc2ccccc2cc1C(=O)N1CCN(c2nc3c(F)cc(F)cc3s2)CC1	-3.9%[60.1 µM]	3.9%	-15.1%	-4.8%	11.6%	nt
CC(C)C(=O)Nc1cccc(COc2ccc(CN(Cc3ccccc3)C(=O)OC(C)(C)C)cc2)c1	-12.3%	11.2%	-27.3%	-16.2%	nt	-5.6%
SMILES	Pol kappa inh	POLI inh	FEN1 inhibitor	POLH inh	Pol beta inh	WRN helicase inh
Nc1ccc2c(c1)-c1ccccc1S(=O)(=O)N2	?	14.1µM*	?	44.7µM*	-2.5%	-33.5%
Cc1ccccc1NC(=O)c1nc2nccc(C)n2n1	nt	nt	nt	nt	-3.9%	nt
CCOC(=O)C1(C)CCN1C(=O)c1ccc(C(F)(F)F)cc1 (configuration not stated)	nt	nt	nt	nt	nt	5.2%
Cc1ccc2[nH]c(=O)c(CN(CCCO)Cc3nnnn3Cc3ccccc3)cc2c1	-3.3%	-16.5%	-19.6%	nt	nt	nt
C#Cc1ccc([C@@H]2C=C(C(=O)O)O[C@H](OCc3ccc(CO)cc3)C2)cc1	?	?	11.7%	39.8µM*	22.4µM*	-30.5%
CC(C)CCNC(=O)c1ccc2nc[nH]c2c1	8.0%	-9.1%	0.4%	-12.2%	8.2%	15.9%
O=C(Nc1cccc([N+](=O)[O-])c1)c1ccc2c(c1)C(=O)N(c1ccccn1)C2=O	-11.2%	-13.4%	-31.4%	-20.1%	44.7µM*	-18.2%
CSc1nc(-c2ccccc2)c(C#N)c(=O)[nH]1	-0.6%	-22.0%	-1.2%	-20.5%	9.9%	6.4%
O=c1oc2cc([N+](=O)[O-])ccc2nc1/C=C(\O)c1cccc(Br)c1	-12.9%	-21.9%[58.9 µM]	25.1µM*	?	0.1%	-9.4%
Nc1c(-c2nc(-c3ccccc3)no2)nnn1CC(=O)Nc1cccc(F)c1	-3.5%	10.9%	3.2%	-25.6%	14.1µM*	nt
O=Cc1cc(N=Nc2cccc(C(=O)O)c2)ccc1O	?	?	-13.9%	?	35.5µM*	-9.5%[11.6 µM]
COc1cc(Nc2nc(SCC(=O)c3ccc(Br)cc3)nc3ccccc23)cc(OC)c1	0.9%[60.1 µM]	79.4µM*	2.3%	?	?	nt
Cc1nnc(SCC(=O)N2N=C(c3ccc(Cl)cc3)CC2c2ccco2)[nH]c1=O (configuration not stated)	50.1µM*	?	?	?	20µM*	?
O=C(CSc1nc2ccccc2c(=O)n1Cc1ccc(C(=O)NC2CC2)cc1)NCc1ccco1	-34.5%	?	4.2%	?	79.4µM*	-1.4%[11.6 µM]
C=CCn1c(SCC(=O)NC2CCCC2)nc2scc(-c3ccco3)c2c1=O	?	?	-2.0%	15.8µM*	25.1µM*	?
Nc1nc2c(nc(Sc3ccc(Cl)cc3)n2C2OC(CO)C(O)C2O)c(=O)[nH]1 (configuration not stated)	-3.7%[60.1 µM]	nt	nt	nt	nt	nt
COc1ccccc1-n1c(SCC(=O)NC(C)(C)C)nc(O)cc1=O	-11.0%	-11.5%	-9.0%	-4.7%	2.5%	-10.4%
CN(C)c1ccc(/C=C2\C=Cc3cc([N+](=O)[O-])ccc32)cc1	-21.3%	-6.1%	1.0%	nt	nt	nt
